# High-throughput results (PubChem BioAssay)
# Only some compounds are listed: those with a hit (about 1.5% of all), similar ones and a draw of the others.
# PriA SSB inh: inhibitors of Klebsiella pneumoniae PriA binding to SSB C-terminal tail; AlphaScreen SSBct-PriA binding, biotinylated peptide; inhibition, % at 33 µM; 430,000 tested, 0.6% active; AID 1272365; in the data active means inhibition mostly above about 37%, no sharp cut-off; inactive means mostly below about 20%;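 further: plate controls were negative control peptide for no effect and reference peptide for full effect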
# TcdB GH inh: TcdB glycohydrolase inhibition. P18177. TcdB glycohydrolase enzymatic assay, plate reader. inhibition, % at 9.99 µM. 350,000 tested, 0.24% active; in the data active means inhibition above about 10%
# Vc quorum ag: inducers of Vibrio cholerae quorum light production without autoinducers. V. cholerae BH1578 lux reporter, luminescence, 6 h. activation, % at 18.7 µM. 350,000 tested, 0.16% active; in the data active means activation mostly above about 9.7%, no sharp cut-off
# PrPC TRFRET: reduces human prion protein on the cell surface; cell surface PrPC, TR-FRET read-out; inhibition, % at 13.8 µM; 370,000 tested, 0.43% active; AID 720596; P04156; in the data active means inhibition above about 24%; further: 0% = median of the test wells and 100% = reference compound wells
# CCHF vOTU inh-1: blocks the CCHF virus ovarian tumor domain protease; CCHFV vOTU protease, Pep-AMC fluorescence; inhibition, % at 11.5 µM; 370,000 tested, 0.55% active; further: 0% = vehicle wells with enzyme and 100% = no enzyme wells
# VHR inh abs: DUSP3 (human) phosphatase inhibition | P51452 | recombinant VHR phosphatase, pNPP absorbance | inhibition, % at 13.3 µM | 290,000 tested, 0.52% active | AID 1654; in the data active means inhibition above about 50%
# Target sequence (P51452 whole entry, looked up): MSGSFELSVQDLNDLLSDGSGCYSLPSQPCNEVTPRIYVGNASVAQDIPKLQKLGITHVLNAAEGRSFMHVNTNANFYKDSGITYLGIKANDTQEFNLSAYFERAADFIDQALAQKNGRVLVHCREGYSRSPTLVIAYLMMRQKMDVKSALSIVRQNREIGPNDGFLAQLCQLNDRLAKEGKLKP
# CCHF vOTU inh-2: confirmation of CCHF virus vOTU protease inhibitors | AID 686976 | shares compounds with CCHF vOTU inh-1 | 1,900 tested, 17% active | inhibition, % at 11.5 µM | Recombinant CCHFV vOTU, Pep-AMC fluorescence
# An asterisk follows results filed as active; i = inactive; . = no result given. Unless noted, no stated cut-off is given here; in the data, active means inhibition above about 30%; inactive means the rest.
SMILES,PriA SSB inh,TcdB GH inh,Vc quorum ag,PrPC TRFRET,CCHF vOTU inh-1,VHR inh abs,CCHF vOTU inh-2
Cc1cc2ccccc2n1CCNC(=O)C(C)(C)Oc1ccc(Cl)cc1,-11.0,.,.,.,.,.,.
Cc1cc(C(=O)OCC(=O)N2CCOCC2)c2ccccc2n1,-10.1,.,-0.2,3.8,33.7*,19.4,-13.4
COc1ccccc1/C=N/NC(=O)c1c(-c2ccccc2)noc1C,.,-2.3,-0.3,8.6,5.0,10.2,.
Cc1noc(C)c1S(=O)(=O)Nc1ccc2c(c1)C(=O)N([C@@H](C)CO)C[C@H](C)[C@H](CN(C)Cc1ccc(C(=O)O)cc1)O2,.,0.3,.,.,.,.,.
COc1ccccc1-n1ncc2c(=O)[nH]c(=S)[nH]c21,-8.0,.,.,.,.,.,.
COc1cccc(NC(=O)/C=C/c2ccc(S(=O)(=O)N3CCOCC3)cc2)c1,3.3,0.0,-0.3,-11.7,30.1*,.,-17.4
O=C(CN1CCN(c2ccccn2)CC1)Nc1cc(F)ccc1F,0.3,1.2,-5.6,-1.6,2.1,.,.
O=C(O)Cn1c2c(c3ccccc31)CCCC2,6.3,.,i,7.3,29.5*,8.4,-17.3
CSC[C@@](C)(O)CNC(=O)C(c1ccccc1)c1ccccc1,-8.0,.,.,.,.,.,.
CCCCOCCCNC(=O)C[C@H]1C[C@@]2(C(=O)OC)C(=C[C@H](C(C)C)O[C@@H]2C2CC2)N(CCC2=CCCCC2)C1=O,.,.,.,-0.3,39.4*,.,6.3
C=CCC[C@H](Cc1ccc(F)cc1)C(=O)OC[C@@H](Cc1c[nH]c2ccccc12)NC(=O)[C@H](CC=C)CC(=O)N(CCO)Cc1ccccc1,12.0,-4.8,-0.4,6.4,35.0*,.,6.7
Cc1ccc(NC(=O)Cc2noc3ccccc23)cc1,-0.4,.,-0.7,1.3,0.4,-0.2,.
C/C(=N\NC(=O)c1cc(C)nc2ccccc12)c1ccccn1,.,-0.1,-1.7,3.0,6.6,.,.
CCc1ccc(S(=O)(=O)/N=C2\C=C(Nc3cccc(C(=O)O)c3)C(=O)c3ccccc32)cc1,.,-0.7,0.1,-24.4,136.9*,35.3,114.8*
COc1cc(/C=C2/C(=O)CNC2=O)ccc1O,-10.5,.,1.8,-1.2,16.1,20.6,.
CC(=O)N(C)c1ccc(OCC(O)Cn2c3ccc(Cl)cc3c3cc(Cl)ccc32)cc1 (centres undefined),-5.5,.,i,4.3,31.2*,-11.5,-4.1
COc1cccc2cc(C(=O)NCCn3ccnc3-c3cccnc3)oc12,-19.0,.,.,.,.,.,.
Nc1nc(-c2ccccc2)c(-c2ccccc2)s1,13.9,.,-0.5,-4.6,4.8,37.9,.
COc1ccc(S(=O)(=O)N2CCN(Cc3ccc(Cl)cc3)CC2)cc1,-15.0,.,i,0.6,33.2*,4.8,-0.4
O=C1NNC(c2ccccc2)=N/C1=C\c1ccccc1Cl,8.7,1.0,-0.7,-1.8,54.4*,29.8,42.6*
COc1ccc(/C=N/NC(=O)c2nn(-c3ccc(Cl)cc3)c(=O)c3c(N)scc23)cc1,.,.,.,-20.3,33.0*,14.5,38.6*
Cc1cc(C)c(S(=O)(=O)N=C2C=C(Sc3ncn[nH]3)C(=O)c3ccccc32)cc1C,10.5,.,.,.,.,.,.
CC(C)(C)c1ccc(C(=O)Nc2nnc(-c3cccc(S(C)(=O)=O)c3)o2)cc1,1.0,.,.,.,.,.,.
CC(C)CCCCCCCCc1cccc(O)c1C(=O)O,.,-1.1,.,-0.2,42.9*,.,25.2
COc1cccc(-c2cc(C(=O)N[C@H]3CCN(c4ccc(-c5nc(C)no5)cn4)C3)[nH]n2)c1,-16.0,.,.,.,.,.,.
SMILES,PriA SSB inh,TcdB GH inh,Vc quorum ag,PrPC TRFRET,CCHF vOTU inh-1,VHR inh abs,CCHF vOTU inh-2
COc1ccc(-c2cc(CCCC(=O)N3CCN(c4ccc(OC)cc4)CC3)no2)cc1,-6.8,-0.3,-1.5,8.6,-8.4,25.0,.
CCOC(=O)c1sc(N2C(=O)C(O)=C(C(=O)c3ccco3)C2c2cccc(Cl)c2)nc1C (centres undefined),.,-1.8,-0.2,7.1,41.7*,5.4,0.8
COc1cc(/C=N\NC(=O)CCn2c(-c3ccccc3)c(-c3ccccc3)c3ccccc32)ccc1O,22.0,.,.,.,.,.,.
COc1ccc(N)c2c1OCCC2=O,3.1,.,-0.3,-9.7,57.3*,-2.9,-12.9
CCOc1ccc(Nc2ccc(N)c(S(=O)(=O)O)c2)cc1,27.2,0.9,3.4,-11.7,29.6*,.,8.0
Cc1onc(N)c1S(=O)(=O)N1CCC(C)CC1,-7.0,.,.,.,.,.,.
CCCCNC(=O)c1nc(C2CCN(S(=O)(=O)c3csc(C(=O)O)c3)CC2)oc1-c1ccccc1,.,0.8,.,-0.8,29.6*,.,3.9
O=C(CCCC(=O)NC1CCCC1)NC1CCCC1,-1.1,.,-0.4,9.7,30.8*,-9.9,-16.5
Cc1onc(-c2ccccc2Cl)c1C(=O)NCC(c1ccsc1)N(C)C (centres undefined),9.0,.,.,.,.,.,.
CCCCC[C@H](C)N1C[C@@H](COCc2ccccc2)Oc2cc(N3CC[C@H](O)C3)ccc2S1(=O)=O,.,2.5,.,0.4,40.0*,.,3.2
Cc1cc(NC(=O)c2cc3ccccc3o2)n(-c2nc3c(cnn3-c3cccc(Cl)c3)c(=O)[nH]2)n1,-12.0,.,.,.,.,.,.
CN(C)c1ccc(NC(=O)COC(=O)c2cc(=O)c3ccccc3o2)cc1,2.6,0.2,3.4,-6.9,35.4*,-1.8,-14.8
COc1cccc(N2C[C@H](CNC(C)=O)OC2=O)c1,-10.0,.,.,.,.,.,.
CN(C)c1ccc(C=Nc2ccc(N(C)C)cc2)cc1,67.9,.,-0.4,-19.0,68.3*,26.3,4.2
Cc1cc(NC(=O)CCc2nnc3n(CC(C)C)c(=O)c4sccc4n23)ccc1Br,10.0,.,.,.,.,.,.
COC(=O)c1nn(-c2ccccc2)c2nnc(Cc3ccc(C)cc3)c(=O)n12,6.6,.,0.9,7.6,32.3*,-8.0,-16.4
CCC(C(=O)N1CCN(c2ccc(-c3ccncc3)nn2)CC1)c1ccccc1 (centres undefined),3.0,.,.,.,.,.,.
CCCCNC(=O)c1nc(C2CCN(S(=O)(=O)c3ccc(Cl)cc3)CC2)oc1-c1ccccc1,.,-0.2,.,-9.3,-7.7,.,.
NNC(=O)c1ccc(N2CCc3ccccc32)c([N+](=O)[O-])c1,25.3,-1.6,-0.2,-19.0,18.9,14.5,.
O=C(NCc1ccc(F)cc1)Nc1nnc([C@H]2C[C@H](O)[C@@H](CO)O2)s1,.,-0.6,i,-5.2,7.3,.,.
O=C(O)/C(=C/c1ccc(Cl)c([N+](=O)[O-])c1)c1ccc(S(=O)(=O)N2CCCCC2)s1,4.1,-0.5,0.4,-17.0,32.7*,.,-3.6
Cc1ccc(S(=O)(=O)N2CCN(C(=O)c3cc(-c4cccs4)nn3-c3ccccc3)CC2)cc1,-4.0,3.4,-4.0,-4.0,1.3,.,.
O=C(NCCn1ncc2c(N3CCCCCC3)ncnc21)c1cnccn1,-14.0,.,.,.,.,.,.
O=[N+]([O-])c1cc([N+](=O)[O-])c2c(=Nc3ccccc3)n(-c3ccccc3)n(O)c2c1,63.0*,-0.1,-0.4,-19.0,31.4*,16.7,0.6
CCCCC[C@@H]1C=C(C(=O)O)[C@H](c2ccc(Cl)cc2)N1S(=O)(=O)c1ccc(C)cc1,-10.8,-0.3,i,6.5,31.8*,.,2.7
O=C(N/N=C/c1ccc(-c2ccc(S(=O)(=O)Nc3ncccn3)cc2)o1)c1cc2ccccc2cc1O,.,.,i,-7.6,40.7*,21.3,-2.2
N#CC1=C2N=C(N)c3ccccc3N2C2=C(C(=O)CCC2)C1c1ccc(F)cc1 (centres undefined),2.6,1.3,i,-8.8,7.0,20.5,.
